Measured values reported in the supplement of paper PMC10849652.
Of roughly 7,900 targets only a part is listed; those with a hit were picked by preference. About 0.6% of all pairs of compound and target were hits.

How the values were obtained:
Experiment in all cases: log2 fold change, soluble protein after heating vs DMSO (PISA); higher = thermal stabilisation; K562 cells, 10 uM, 30 min; active = over 0.2 and 3.5 SD of the protein, either way, in both replicates (recomputed)
rucaparib = compound: CNCc1ccc(-c2[nH]c3cc(F)cc4c3c2CCNC4=O)cc1 [rucaparib]
In short: (§1)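 K562 cells at 2×10^6 cells/mL were treated for 30 min with 10 μM compound, and aliquots were heated for 3 min over 48°C-58°C before pooling. Extraction used PBS with 0.5% NP-40 at 4°C, and soluble protein was the supernatant after 21,000xg for 90 min, measured by TMTpro 16plex LC-MS/MS with channel sums equalised. Thermal stability values, relative to control samples and from duplicates, are log2 fold changes.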

encorafenib = compound: COC(=O)N[C@@H](C)CNc1nccc(-c2cn(C(C)C)nc2-c2cc(Cl)cc(NS(C)(=O)=O)c2F)n1 [encorafenib]
In short: as §1

idasanutlin = compound: COc1cc(C(=O)O)ccc1NC(=O)[C@@H]1N[C@@H](CC(C)(C)C)[C@](C#N)(c2ccc(Cl)cc2F)[C@H]1c1cccc(Cl)c1F [idasanutlin]
In short: as §1

alisertib = compound: COc1cc(Nc2ncc3c(n2)-c2ccc(Cl)cc2C(c2c(F)cccc2OC)=NC3)ccc1C(=O)O [alisertib]
In short: as §1

[1] = compound: COc1cccc2cc(-c3nc([C@H]4CC[C@H](C(=O)O)CC4)n4ncnc(N)c34)[nH]c12
In short: as §1

pictilisib = compound: CS(=O)(=O)N1CCN(Cc2cc3nc(-c4cccc5[nH]ncc45)nc(N4CCOCC4)c3s2)CC1 [pictilisib]
In short: as §1

sotrastaurin = compound: CN1CCN(c2nc(C3=C(c4c[nH]c5ccccc45)C(=O)NC3=O)c3ccccc3n2)CC1 [sotrastaurin]
In short: as §1

alvocidib = compound: CN1CC[C@H](c2c(O)cc(O)c3c(=O)cc(-c4ccccc4Cl)oc23)[C@H](O)C1 [alvocidib]
In short: as §1

Tubastatin A = compound: CN1CCc2c(c3ccccc3n2Cc2ccc(C(=O)NO)cc2)C1 [Tubastatin A]
In short: as §1

[2] = compound: CNC(=O)C1=CC=CC=C1NC2=NC(=NC=C2Cl)NC3=C(C=C(C=C3)N4CCOCC4)OC
In short: as §1

defactinib = compound: CNC(=O)c1ccc(Nc2ncc(C(F)(F)F)c(NCc3nccnc3N(C)S(C)(=O)=O)n2)cc1 [defactinib]
In short: as §1

[3] = compound: COC(=O)[C@H](CCSC)NC(=O)C1=C(C=C(C=C1)NC[C@H](CS)N)C2=CC=CC=C2
In short: as §1

[4] = compound: COC1=CC=C(C=C1)CN2C=CC3=C2C=C(C=C3)C(=O)NO
In short: as §1

filanesib = compound: CON(C)C(=O)N1N=C(c2cc(F)ccc2F)S[C@@]1(CCCN)c1ccccc1 [filanesib]
In short: as §1

zotarolimus = compound: CO[C@H]1C[C@@H]2CC[C@@H](C)[C@@](O)(O2)C(=O)C(=O)N2CCCC[C@H]2C(=O)O[C@H]([C@H](C)C[C@@H]2CC[C@H](n3cnnn3)[C@H](OC)C2)CC(=O)[C@H](C)/C=C(\C)[C@@H](O)[C@@H](OC)C(=O)[C@H](C)C[C@H](C)/C=C/C=C/C=C/1C [zotarolimus]
In short: as §1

gefitinib = compound: COc1cc2ncnc(Nc3ccc(F)c(Cl)c3)c2cc1OCCCN1CCOCC1 [gefitinib]
In short: as §1

[5] = compound: COc1cc2nc(-c3cc(F)ccc3O)nc(N[C@@H]3CNC[C@H]3C(C)(C)O)c2cc1OC
In short: as §1

lapatinib = compound: CS(=O)(=O)CCNCc1ccc(-c2ccc3ncnc(Nc4ccc(OCc5cccc(F)c5)c(Cl)c4)c3c2)o1 [lapatinib]
In short: as §1

saracatinib = compound: CN1CCN(CCOc2cc(OC3CCOCC3)c3c(Nc4c(Cl)ccc5c4OCO5)ncnc3c2)CC1 [saracatinib]
In short: as §1

[6] = compound: CNc1nc(-c2ccc3c(N)n[nH]c3c2)cc(N2C[C@@H](C(=O)NC3CCCCC3)CC[C@H]2C)n1
In short: as §1

Measured: log2 fold change

TBC1D2 (UniProt Q9BYX2)
Chain of UniProt Q9BYX2 (Q9BYX2 whole entry, looked up): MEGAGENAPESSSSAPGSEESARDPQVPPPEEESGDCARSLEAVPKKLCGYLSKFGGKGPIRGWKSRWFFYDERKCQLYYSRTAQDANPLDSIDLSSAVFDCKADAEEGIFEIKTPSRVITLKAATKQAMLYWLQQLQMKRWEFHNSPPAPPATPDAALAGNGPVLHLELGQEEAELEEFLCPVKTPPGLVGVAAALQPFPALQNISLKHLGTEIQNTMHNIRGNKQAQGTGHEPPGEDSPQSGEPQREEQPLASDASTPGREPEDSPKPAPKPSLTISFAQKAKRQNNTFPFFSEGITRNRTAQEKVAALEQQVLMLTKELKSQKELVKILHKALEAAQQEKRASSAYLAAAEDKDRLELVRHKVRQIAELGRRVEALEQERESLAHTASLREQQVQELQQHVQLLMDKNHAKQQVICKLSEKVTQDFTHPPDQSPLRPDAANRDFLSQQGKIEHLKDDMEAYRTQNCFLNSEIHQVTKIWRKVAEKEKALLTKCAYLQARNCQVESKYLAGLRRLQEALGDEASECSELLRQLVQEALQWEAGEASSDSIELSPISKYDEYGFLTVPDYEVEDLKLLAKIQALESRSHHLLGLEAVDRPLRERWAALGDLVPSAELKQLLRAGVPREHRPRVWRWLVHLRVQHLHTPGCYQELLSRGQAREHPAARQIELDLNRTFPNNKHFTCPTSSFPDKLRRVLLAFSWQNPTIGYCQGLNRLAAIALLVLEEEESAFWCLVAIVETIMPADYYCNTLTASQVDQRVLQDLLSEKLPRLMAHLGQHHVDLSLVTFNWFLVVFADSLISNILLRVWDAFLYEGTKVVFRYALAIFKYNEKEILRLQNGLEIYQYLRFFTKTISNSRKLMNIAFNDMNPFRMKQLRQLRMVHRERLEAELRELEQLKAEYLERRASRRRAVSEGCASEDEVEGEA
inactive: rucaparib 0.264 | encorafenib 0.122 | idasanutlin 0.016 | alisertib -0.053 | [1] -0.211 | pictilisib -0.097

SPAG9 isoform 4 (UniProt O60271)
Chain of UniProt O60271 (O60271 whole entry, looked up): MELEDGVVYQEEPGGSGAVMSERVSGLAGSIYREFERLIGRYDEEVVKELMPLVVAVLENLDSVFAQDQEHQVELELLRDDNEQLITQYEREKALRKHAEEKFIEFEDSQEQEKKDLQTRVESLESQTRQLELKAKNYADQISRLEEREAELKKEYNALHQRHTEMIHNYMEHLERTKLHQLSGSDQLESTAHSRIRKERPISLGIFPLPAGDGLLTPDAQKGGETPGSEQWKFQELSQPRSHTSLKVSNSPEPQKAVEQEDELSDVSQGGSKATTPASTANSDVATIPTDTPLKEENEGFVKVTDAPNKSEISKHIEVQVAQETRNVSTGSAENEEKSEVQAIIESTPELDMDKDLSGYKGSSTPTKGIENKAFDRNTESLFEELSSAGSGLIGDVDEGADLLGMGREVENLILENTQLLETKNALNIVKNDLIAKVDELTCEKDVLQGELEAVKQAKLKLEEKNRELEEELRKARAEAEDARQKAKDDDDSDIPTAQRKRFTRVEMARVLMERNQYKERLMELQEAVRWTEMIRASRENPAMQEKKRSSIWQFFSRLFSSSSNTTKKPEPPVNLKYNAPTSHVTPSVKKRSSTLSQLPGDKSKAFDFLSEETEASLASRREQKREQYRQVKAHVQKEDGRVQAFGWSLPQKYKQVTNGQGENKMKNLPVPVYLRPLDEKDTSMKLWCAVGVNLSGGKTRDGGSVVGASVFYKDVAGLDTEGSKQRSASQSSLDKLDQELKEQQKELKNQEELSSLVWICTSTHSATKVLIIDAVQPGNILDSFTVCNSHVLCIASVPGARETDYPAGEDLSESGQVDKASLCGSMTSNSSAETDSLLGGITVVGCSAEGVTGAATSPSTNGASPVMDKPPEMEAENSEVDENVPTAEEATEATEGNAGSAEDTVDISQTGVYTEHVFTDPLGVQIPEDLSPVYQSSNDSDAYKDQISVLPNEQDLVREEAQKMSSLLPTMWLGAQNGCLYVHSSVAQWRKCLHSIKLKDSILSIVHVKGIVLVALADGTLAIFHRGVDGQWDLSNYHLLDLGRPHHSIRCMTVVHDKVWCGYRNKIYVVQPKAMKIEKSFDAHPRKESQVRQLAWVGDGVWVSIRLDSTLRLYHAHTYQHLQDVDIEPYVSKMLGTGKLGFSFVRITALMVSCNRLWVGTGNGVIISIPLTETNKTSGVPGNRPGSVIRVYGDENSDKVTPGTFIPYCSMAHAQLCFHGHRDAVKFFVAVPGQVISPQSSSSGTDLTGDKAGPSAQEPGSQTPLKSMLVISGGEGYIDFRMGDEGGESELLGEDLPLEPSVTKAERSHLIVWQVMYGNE
inactive: sotrastaurin -0.171 | alvocidib 0.037 | Tubastatin A -0.103 | [2] 0.081 | defactinib 0.018 | rucaparib 0.113 | encorafenib 0.022 | [3] 0.088 | [4] -0.02 | filanesib 0.078 | zotarolimus -0.076 | idasanutlin -0.006 | alisertib 0.062 | gefitinib -0.007 | [1] -0.112

SUPT5H isoform 2 (UniProt O00267)
inactive: defactinib -0.005 | [3] -0.058

SSBP4 (UniProt U3KPY3)
inactive: defactinib -0.189 | [3] -0.121 | alisertib 0.023 | [1] 0.212

SOX5 (UniProt P35711)
inactive: sotrastaurin -0.014 | alvocidib -0.163 | Tubastatin A 0.263 | [2] -0.053 | defactinib -0.224 | [3] 0.064 | [4] -0.087 | filanesib -0.08 | zotarolimus -0.058 | idasanutlin 0.006 | alisertib -0.089 | [5] -0.055 | gefitinib -0.012 | [1] 0.105 | lapatinib 0.051

SLC39A1 (UniProt Q9NY26)
inactive: alvocidib 0.072 | [2] -0.129 | zotarolimus -0.15 | pictilisib -0.053

SNX2 isoform 2 (UniProt O60749)
Chain of UniProt O60749 (O60749 whole entry, looked up): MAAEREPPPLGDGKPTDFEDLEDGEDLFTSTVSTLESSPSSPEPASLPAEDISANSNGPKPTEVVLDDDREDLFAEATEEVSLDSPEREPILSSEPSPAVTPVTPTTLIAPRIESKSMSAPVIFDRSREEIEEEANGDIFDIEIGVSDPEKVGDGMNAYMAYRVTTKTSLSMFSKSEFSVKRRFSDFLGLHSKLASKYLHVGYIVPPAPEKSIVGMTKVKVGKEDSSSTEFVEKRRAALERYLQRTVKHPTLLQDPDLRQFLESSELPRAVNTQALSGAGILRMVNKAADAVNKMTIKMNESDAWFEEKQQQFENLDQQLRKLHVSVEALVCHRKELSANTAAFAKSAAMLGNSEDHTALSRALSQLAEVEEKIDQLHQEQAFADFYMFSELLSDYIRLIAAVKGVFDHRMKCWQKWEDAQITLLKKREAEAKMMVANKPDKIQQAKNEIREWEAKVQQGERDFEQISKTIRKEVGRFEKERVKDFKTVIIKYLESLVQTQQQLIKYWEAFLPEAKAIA
inactive: saracatinib -0.002 | sotrastaurin 0.003 | alvocidib -0.078 | defactinib -0.155 | rucaparib 0.024 | [6] 0.176 | encorafenib -0.141 | [3] 0.097 | [4] 0.258 | filanesib -0.234 | zotarolimus 0.022 | idasanutlin -0.054 | [5] 0.462 | lapatinib 0.041

TDP1 (UniProt Q9NUW8)
Chain of UniProt Q9NUW8 (Q9NUW8 whole entry, looked up): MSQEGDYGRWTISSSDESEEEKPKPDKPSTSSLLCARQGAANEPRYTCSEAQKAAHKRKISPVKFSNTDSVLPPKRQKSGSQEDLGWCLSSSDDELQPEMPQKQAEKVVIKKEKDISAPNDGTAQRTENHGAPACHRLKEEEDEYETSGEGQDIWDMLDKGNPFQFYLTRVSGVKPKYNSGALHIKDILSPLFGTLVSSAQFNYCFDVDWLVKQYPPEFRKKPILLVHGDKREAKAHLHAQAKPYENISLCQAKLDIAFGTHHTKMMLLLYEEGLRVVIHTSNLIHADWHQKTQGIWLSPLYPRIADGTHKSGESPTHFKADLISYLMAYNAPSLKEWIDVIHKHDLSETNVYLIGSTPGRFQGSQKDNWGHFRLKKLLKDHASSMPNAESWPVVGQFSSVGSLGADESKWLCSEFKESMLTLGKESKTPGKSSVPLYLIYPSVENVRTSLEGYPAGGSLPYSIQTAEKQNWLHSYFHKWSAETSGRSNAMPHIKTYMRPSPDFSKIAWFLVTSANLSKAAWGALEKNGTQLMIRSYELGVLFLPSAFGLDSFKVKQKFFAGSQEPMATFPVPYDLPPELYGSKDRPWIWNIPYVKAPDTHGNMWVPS
inactive: alvocidib -0.028 | [2] -0.041 | zotarolimus -0.015

SMPD4 isoform 2 (UniProt Q9NXE4)
Chain of UniProt Q9NXE4 (Q9NXE4 whole entry, looked up): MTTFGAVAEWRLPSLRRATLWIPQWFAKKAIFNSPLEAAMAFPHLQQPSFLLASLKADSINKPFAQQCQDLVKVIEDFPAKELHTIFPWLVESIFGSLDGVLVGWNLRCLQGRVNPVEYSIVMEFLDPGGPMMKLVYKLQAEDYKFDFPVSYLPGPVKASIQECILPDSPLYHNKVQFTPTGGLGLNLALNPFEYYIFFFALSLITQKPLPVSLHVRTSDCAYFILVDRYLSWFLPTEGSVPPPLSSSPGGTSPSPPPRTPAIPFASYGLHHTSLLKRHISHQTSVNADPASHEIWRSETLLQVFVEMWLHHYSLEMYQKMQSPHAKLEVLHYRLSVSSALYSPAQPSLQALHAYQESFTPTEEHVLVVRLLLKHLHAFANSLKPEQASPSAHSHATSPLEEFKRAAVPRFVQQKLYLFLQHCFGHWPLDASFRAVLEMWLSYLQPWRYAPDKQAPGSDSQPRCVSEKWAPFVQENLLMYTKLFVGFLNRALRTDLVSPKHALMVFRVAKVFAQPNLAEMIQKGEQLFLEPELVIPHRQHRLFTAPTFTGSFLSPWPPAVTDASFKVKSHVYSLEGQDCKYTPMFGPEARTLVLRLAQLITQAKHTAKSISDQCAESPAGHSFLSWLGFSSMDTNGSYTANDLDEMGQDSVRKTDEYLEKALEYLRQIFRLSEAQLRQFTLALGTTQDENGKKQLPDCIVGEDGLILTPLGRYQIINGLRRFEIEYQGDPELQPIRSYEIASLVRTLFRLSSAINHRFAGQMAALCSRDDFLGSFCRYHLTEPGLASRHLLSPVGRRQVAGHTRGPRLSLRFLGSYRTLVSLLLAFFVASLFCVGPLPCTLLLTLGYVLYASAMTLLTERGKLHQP
inactive: saracatinib 0.028 | alvocidib -0.07 | Tubastatin A -0.054 | defactinib 0.094 | [6] 0.02 | [3] -0.19 | [4] -0.011 | zotarolimus 0.043 | idasanutlin -0.16 | alisertib -0.117 | [5] -0.308 | [1] 0.003 | lapatinib 0.131 | pictilisib -0.108

SRSF9 (UniProt Q13242)
Chain of UniProt Q13242 (Q13242 whole entry, looked up): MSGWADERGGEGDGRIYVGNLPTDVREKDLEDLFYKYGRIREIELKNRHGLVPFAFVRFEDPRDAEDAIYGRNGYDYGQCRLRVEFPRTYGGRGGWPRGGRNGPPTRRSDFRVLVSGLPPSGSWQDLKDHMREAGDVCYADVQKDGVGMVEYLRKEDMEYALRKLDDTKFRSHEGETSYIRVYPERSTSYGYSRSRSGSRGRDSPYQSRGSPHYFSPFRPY
inactive: saracatinib 0.022 | sotrastaurin -0.015 | alvocidib 0.27 | [2] -0.145 | defactinib 0.276 | rucaparib 0.376 | [6] 0.097 | encorafenib 0.149 | [3] -0.024 | [4] -0.088 | filanesib 0.378 | zotarolimus -0.026 | idasanutlin 0.297 | alisertib -0.118 | [5] -0.09 | gefitinib -0.068 | [1] -0.128 | lapatinib 0.155 | pictilisib -0.036

SLC38A7 (UniProt Q9NVC3)
Chain of UniProt Q9NVC3 (Q9NVC3 whole entry, looked up): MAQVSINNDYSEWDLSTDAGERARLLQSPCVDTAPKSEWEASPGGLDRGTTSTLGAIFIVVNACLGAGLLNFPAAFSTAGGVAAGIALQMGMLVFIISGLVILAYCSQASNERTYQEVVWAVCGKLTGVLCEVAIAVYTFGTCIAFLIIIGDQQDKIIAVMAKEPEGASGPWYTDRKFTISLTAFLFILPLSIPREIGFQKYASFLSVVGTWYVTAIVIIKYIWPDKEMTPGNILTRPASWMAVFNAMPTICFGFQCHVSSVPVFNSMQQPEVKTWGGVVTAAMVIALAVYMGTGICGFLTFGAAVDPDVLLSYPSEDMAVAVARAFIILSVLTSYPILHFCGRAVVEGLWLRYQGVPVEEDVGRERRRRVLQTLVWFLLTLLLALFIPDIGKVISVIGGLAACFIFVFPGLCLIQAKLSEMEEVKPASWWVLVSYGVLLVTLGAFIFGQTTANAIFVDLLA
inactive: sotrastaurin 0.152 | alvocidib -0.137 | Tubastatin A -0.177 | [2] -0.052 | defactinib -0.126 | rucaparib 0.004 | encorafenib 0.016 | [3] -0.261 | [4] -0.042 | filanesib -0.098 | zotarolimus 0.095 | idasanutlin -0.077 | alisertib -0.136 | [5] 0.01 | gefitinib 0.035 | [1] 0.069 | lapatinib -0.057 | pictilisib 0.022
